Results filed as inconclusive are left out. Active and inactive are the calls of the source.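 How the source made its calls, unless noted: active means viability loss from added drug above about 55%, and viability with drug at most 40%, in both replicates (limit read from the data, passing the limit was not always enough); inconclusive means both conditions met in only one replicate; inactive means neither replicate meets both conditions.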
Tests used:
[1] = Her2 expression decrease, cell viability multiplex – SKBR3 breast tumor cells, AlphaScreen, ATP viability, primary screen (AID 461;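 active means Her2 level under about 52% in both replicate screens, with viability over 70% of control, limit read from the data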;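 on Her2 level: lower value means less Her2 protein in the cells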;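 on viability: percent of carrier control wells set as 100% viability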); details: SKBR3 Her2 protein level, 18-24 h, measured here: SKBR3 viability, ATP luminescence, at 10 µM
[2] = target: Receptor tyrosine-protein kinase erbB-2 (Homo sapiens) (UniProt P04626); assay: as above; details: 18-24 h, at 10 µM, stronger effect = lower value
[3] = reduced viability of SK-BR-3 breast cancer cells – cell-based, 24 h, human, pilot screen (AID 572;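 active means viability at or below 10% of carrier control in both of two separate runs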;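 further: compound exposure lasted between 18 and 24 h rather than exactly 24 h; 100% = carrier-treated control wells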); details: SK-BR-3 viability, CellTiter-Glo luminescence, at 10 µM, stronger effect = lower value
[4] = HUVEC growth inhibition – cell-based, human, primary screen (AID 575;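 active means viability at or below 30% in both replicate assays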;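 further: 100% = median of untreated cell wells with 0.1% DMSO on each plate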); details: HUVEC proliferation, CellTiter-Glo luminescence, 72 h; at 10 µM; stronger effect = lower value
[5] = H69AR cell proliferation blockers – human, duplicate replicates, primary screen (AID 580;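 active means viability at or under a set limit in both replicates, limit being median viability minus 3 SD, cut at about 48% in these data, passing the limit was not always enough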;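 further: 100% = mean luminescence of untreated wells and 0% = no signal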); details: H69AR lung tumor cells viability, ATP luminescence, 72 h; at 10 µM; stronger effect = lower value
[6] = MRP1 drug-resistance reversers in H69AR cells – cell-based, doxorubicin co-treatment, pilot screen (AID 601); details: CellTiter-Glo, 72 h, at 10 µM; for differential viability (reversal): stronger effect = higher value
[7] = yeast transport mutant growth inhibition pilot in 384-well plates, post-Golgi transport modulator project (AID 636; in the data active means inhibition above about 31%); details: absorbance 615 nm, about 18 h, stronger effect = higher value
[8] = growth suppression of yeast trafficking mutant, preliminary HTS, modulators of trafficking downstream of Golgi apparatus project, 1536-format plate, OD 615 nm (AID 637; in the data active means inhibition above about 30%); details: yeast transport mutant growth, absorbance 615 nm, 18 h; stronger effect = higher value
[9] = S. cerevisiae growth inhibition in permissive medium (OD615), pilot counter-assay for S. cerevisiae lifespan shortening project, permissive growth control (AID 705;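 active means growth inhibition above 25% in both replicates, a cutoff set 3 SD above the mean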); details: OD615, 24 h, at 10 µM, stronger effect = higher value
[10] = S. cerevisiae growth inhibition in restrictive medium, OD615, pilot screen, restrictive growth control, yeast lifespan reduction project (AID 706;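 active means growth inhibition above a set limit, 3 SD over mean compound inhibition, in both replicates, cut at about 43% in these data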;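 further: modified DeaD lifespan yeast strain shifted to restrictive glucose medium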); details: OD615, 48 h, at 10 µM, stronger effect = higher value
[11] = doxorubicin toxicity protection in MRP-1 cells – H69AR cells, CellTiter-Glo, duplicate, MRP-1 activator project, pilot screen (AID 807;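 active means viability increase at or above a cutoff of the median across tested compounds plus 3 SD, cut at about 8.5% in these data, passing the limit was not always enough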;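 further: compound pretreatment 18-22 h then 72 h combined with doxorubicin; 0% = doxorubicin alone and 100% = vehicle without doxorubicin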); details: H69AR viability with doxorubicin, CellTiter-Glo luminescence; at 10 µM; stronger effect = higher value
[12] = viability of HCT116 without oncogenic beta-catenin – human colon tumor cells, pilot screen (AID 823;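 active means cell viability at or below a set limit in both duplicate runs, the limit being the all-compound median minus 4 SD, cut at about 23% in these data, passing the limit was not always enough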;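 further: 0% = wells killed by 20 µM Hyamine and 100% = untreated DMSO cell wells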); details: HCT116 beta-catenin knockout viability, CellTiter-Glo, 60 h; at 10 µM; stronger effect = lower value
[13] = viability of PTEN-null HCT116 cells – cell-based, HCT116 clonal line, CellTiter-Glo, pilot screen (AID 824;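 active means viability at or below 27.92% in each of two runs, the all-compound median minus 4 SD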;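 further: 0% = 20 µM Hyamine control and 100% = vehicle cell control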); details: HCT116 PTEN-deleted viability, 60 h, at 10 µM, stronger effect = lower value
[14] = RAM pathway blockade in budding yeast – dse1pr::URA3 reporter, 5-FOA selection, pilot screen (AID 869;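 active means inhibition over a set limit, the all-compound mean plus 3 SD, in both replicate runs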;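 further: 0% = DMSO wells with no growth and 100% = 10 µM 1-NA-PP1 with full growth; RAM network block rescues cells from 5-FOA so hits raise OD615 growth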); details: S. cerevisiae dse1pr::URA3 5-FOA growth, OD615, 2 d; at 10 µM; stronger effect = higher value; strain carries analog-sensitive mutant Cbk1 kinase
[15] = RAM signaling pathway blockade in yeast – S. cerevisiae, Pdr1DBD-CYC8 efflux-inhibited sensitized strain, primary screen (AID 1298;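 active means RAM network inhibition above 8.4% in each of two replicates, 3 SD over the compound average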;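 further: 0% = DMSO untreated cells without growth and 100% = 10 µM 1-NA-PP1 full growth; higher means more yeast growth rescued from 5-FOA killing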); details: S. cerevisiae cbk1-as DSE1-URA3 strain, 5-FOA growth OD615, 2 d; at 50 µM; stronger effect = higher value
[16] = H69AR cells + 2 uM doxorubicin, measured here: viability with 2 uM doxorubicin, stronger effect = lower value
[17] = H69AR cells, compound alone cytotoxicity

Sequence of Receptor tyrosine-protein kinase erbB-2 (Homo sapiens) (P04626 whole entry, looked up): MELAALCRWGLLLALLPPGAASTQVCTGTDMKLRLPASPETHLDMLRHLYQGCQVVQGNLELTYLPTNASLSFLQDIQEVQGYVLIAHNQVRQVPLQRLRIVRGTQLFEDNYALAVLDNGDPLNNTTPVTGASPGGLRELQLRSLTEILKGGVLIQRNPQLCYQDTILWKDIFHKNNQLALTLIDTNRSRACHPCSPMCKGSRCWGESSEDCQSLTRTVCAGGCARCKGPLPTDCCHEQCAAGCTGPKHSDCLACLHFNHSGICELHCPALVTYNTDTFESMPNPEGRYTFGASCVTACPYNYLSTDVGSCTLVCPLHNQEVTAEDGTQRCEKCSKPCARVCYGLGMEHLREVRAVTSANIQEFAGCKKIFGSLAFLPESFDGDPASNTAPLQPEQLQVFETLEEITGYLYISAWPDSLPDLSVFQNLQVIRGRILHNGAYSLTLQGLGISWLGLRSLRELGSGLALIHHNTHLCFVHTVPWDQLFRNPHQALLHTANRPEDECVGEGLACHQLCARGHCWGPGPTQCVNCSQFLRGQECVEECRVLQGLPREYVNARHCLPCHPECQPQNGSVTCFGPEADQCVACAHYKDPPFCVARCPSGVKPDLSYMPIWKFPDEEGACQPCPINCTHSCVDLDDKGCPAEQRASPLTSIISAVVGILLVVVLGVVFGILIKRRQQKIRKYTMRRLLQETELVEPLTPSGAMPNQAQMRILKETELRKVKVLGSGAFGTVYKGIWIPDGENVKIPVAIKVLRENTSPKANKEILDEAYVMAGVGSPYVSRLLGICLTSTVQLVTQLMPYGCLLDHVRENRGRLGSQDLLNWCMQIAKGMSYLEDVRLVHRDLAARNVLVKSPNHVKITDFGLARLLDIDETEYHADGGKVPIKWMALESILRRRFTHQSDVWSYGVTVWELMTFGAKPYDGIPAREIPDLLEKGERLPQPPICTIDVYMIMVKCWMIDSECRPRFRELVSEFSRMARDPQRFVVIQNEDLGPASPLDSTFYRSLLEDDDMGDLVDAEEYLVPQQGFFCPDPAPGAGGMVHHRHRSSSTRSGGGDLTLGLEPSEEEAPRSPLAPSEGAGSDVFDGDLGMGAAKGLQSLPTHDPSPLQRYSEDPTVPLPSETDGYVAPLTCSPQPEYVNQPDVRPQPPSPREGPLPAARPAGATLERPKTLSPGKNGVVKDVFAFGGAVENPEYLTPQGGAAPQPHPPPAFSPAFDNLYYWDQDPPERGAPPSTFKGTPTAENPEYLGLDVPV

SMILES | viability [1] [%] | Her2 level [2] | viability [3] | viability [4] | viability [5] | differential viability (reversal) ([6]; H69AR cells + 2 uM doxorubicin) | viability [6, 16] [%] | viability [6, 17] [%] | inhibition [7] | inhibition [8] | growth inhibition [9] | growth inhibition [10] | viability increase [11] | viability [12] | viability [13] | inhibition [14] | RAM network inhibition [15]
CCN1C(=O)c2ccccc2S(=O)(=O)c2ccc(C(=O)NCc3cccnc3)cc21 | 95.5 | 114% (inactive) | 95.5% (inactive) | 85.6% (inactive) | 91.5% (inactive) | -0.065% (inactive) | 91.6 | 91.5 | 0.93% (inactive) | 8.5% (inactive) | -2.51% (inactive) | -4.21% (inactive) | -2.25% (inactive) | 93.4% (inactive) | 90.4% (inactive) | 0.65% (inactive) | 1.98% (inactive)
COc1ccc(-c2nnc(SCC(=O)NC(C)c3ccccc3)o2)cc1 (stereo not given) | 94 | 102% (inactive) | 94% (inactive) | 82% (inactive) | 100% (inactive) | 5.95% (inactive) | 94.4 | 100 | 1.87% (inactive) | 2.33% (inactive) | -4.83% (inactive) | -1.46% (inactive) | -3.41% (inactive) | 90.8% (inactive) | 89.8% (inactive) | 1.37% (inactive) | 6.94% (inactive)
CCC(CC)C(=O)NCCc1cc2ccc(C)cc2[nH]c1=O | 99 | 95% (inactive) | 99% (inactive) | 85.2% (inactive) | 87.6% (inactive) | -5.36% (inactive) | 92.9 | 87.6 | -4.8% (inactive) | 4.67% (inactive) | 1.09% (inactive) | 0.345% (inactive) | -2.76% (inactive) | 102% (inactive) | 97.4% (inactive) | 0.02% (inactive) | 4.75% (inactive)
CCCCCCn1c(SCC(=O)OC)nc2c1c(=O)[nH]c(=O)n2C | 100 | 90% (inactive) | 100% (inactive) | 81.1% (inactive) | 70.9% (inactive) | 0.365% (inactive) | 70.6 | 70.9 | -4.8% (inactive) | 1.33% (inactive) | -12.9% (inactive) | 9.17% (inactive) | -1.89% (inactive) | 98.6% (inactive) | 103% (inactive) | 0.08% (inactive) | 2.66% (inactive)
COc1cc(OC)c2c(c1)OC(c1ccc(OC)c(OC)c1)C(O)C2=O (stereo not given) | 90.5 | 79% (inactive) | 90.5% (inactive) | 112% (inactive) | 90.9% (inactive) | 12.9% (inactive) | 78 | 90.9 | -2.67% (inactive) | 0.82% (inactive) | -13.6% (inactive) | -14.9% (inactive) | -1.91% (inactive) | 101% (inactive) | 100% (inactive) | 2.65% (inactive) | 2.25% (inactive)
CCOC(=O)c1ccc(N2Cc3cc(C)c(C)cc3C2)cc1O | 95.5 | 95.5% (inactive) | 95.5% (inactive) | 108% (inactive) | 97.3% (inactive) | 4.4% (inactive) | 92.9 | 97.3 | 4.27% (inactive) | 10.3% (inactive) | -10.9% (inactive) | -7.42% (inactive) | 2.66% (inactive) | 107% (inactive) | 93.8% (inactive) | 0.285% (inactive) | 1.88% (inactive)
O=C(NC(=O)c1cccc(F)c1)OC[C@@H]1CCCN2CCCC[C@H]12 | 102 | 111% (inactive) | 102% (inactive) | 110% (inactive) | 96.5% (inactive) | 0.59% (inactive) | 95.9 | 96.5 | -6% (inactive) | 1.48% (inactive) | 1.28% (inactive) | -9.63% (inactive) | -0.15% (inactive) | 99.4% (inactive) | 96.3% (inactive) | 0.89% (inactive) | 9.99% (inactive)
CCS(=O)(=O)c1nc2ccccc2n1Cc1ccccc1Cl | 101 | 93% (inactive) | 101% (inactive) | 109% (inactive) | 74.1% (inactive) | -9.51% (inactive) | 83.6 | 74.1 | -0.27% (inactive) | 5.33% (inactive) | -25.4% (inactive) | -20.7% (inactive) | -4.6% (inactive) | 71% (inactive) | 61.5% (inactive) | -0.515% (inactive) | 5.91% (inactive)
COc1cccc(CNC(=O)Cn2c(=O)oc3ccccc32)c1OC | 110 | 99% (inactive) | 110% (inactive) | 89.8% (inactive) | 92.3% (inactive) | 0.115% (inactive) | 92.2 | 92.3 | -6.27% (inactive) | -0.67% (inactive) | -9.48% (inactive) | -12.4% (inactive) | -0.35% (inactive) | 104% (inactive) | 91% (inactive) | 0.75% (inactive) | -0.26% (inactive)
COCCOC(=O)c1[nH]c2c(c1C)C(=O)CC(c1ccco1)C2 (stereo not given) | 85 | 71.5% (inactive) | 85% (inactive) | 57% (inactive) | 23.6% (active) | -37.2% (inactive) | 60.9 | 23.6 | 0.64% (inactive) | 5.67% (inactive) | -16% (inactive) | -15.1% (inactive) | -4.07% (inactive) | 18.9% (active) | 23.9% (active) | 2.79% (inactive) | 2.52% (inactive)

Reference: PubChem BioAssay
